Measurements reported in PubChem BioAssay (NCI).
Compounds without any hit were thinned out: in the full panel of roughly 83,000, 20% have a hit.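 Note: values are percent growth. 100 is the growth of untreated cells, values between 100 and 0 indicate rising inhibition; between -100 and 0 indicates cell death.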 Active and inactive are the calls of the source.

tested on: HOP-92 NSCLC; experiment: NCI-60 one-dose screen, 48 h (100 = growth as untreated, 0 = no growth, -100 = all killed); settings: 10 µM unless noted
Protocol: Growth inhibition of the HOP-92 human Non-Small Cell Lung tumor cell line is measured as a screen for anti-cancer activity. Cells are grown in 96 well plates and exposed to the test compound for 48 hours. Compounds are tested at a single concentration, which is 10^-5 M for most compounds. The reported endpoint is percent growth (GI% or GIPRCNT), where numbers from 0 - 100% represent growth inhibition, and numbers from -100% - 0 represent cell death. For example, a value of 40 represents 60% growth inhibition. A value of 0 means no net growth occurred over the course of the experiment. A value of -40 indicates 40% of cells at the beginning of the experiment died by the end of the experiment. A value of -100 means all cells are dead at the end of the experiment.
NCI-60 Human Tumor Cell Lines Screen was performed using the standard one-dose NCI protocol, which is described in more detail at https://dtp.cancer.gov/discovery_development/nci-60/default.htm.
Compounds with GIPRCNT values below 10 were considered active. Activity score was based on GIPRCNT using the following formula: […]
Score is 0 for GIPRCNT values of 100 or above, 50 for GIPRCNT values of 0, and 100 for GIPRCNT values of -100.

| SMILES | growth |
| --- | --- |
| CN1CCN(c2ccc(C(=O)/C=C/c3ccc(Cl)c(C(F)(F)F)c3)cc2)CC1 | 41.8% (inactive) |
| Cc1ccc(S(=O)(=O)N/N=C/c2cn(-c3ccc(F)cc3)nc2-c2ccc(S(C)(=O)=O)cc2)cc1 | 89.7% (inactive) |
| CCN1C(=O)N(CC)C2C1NN=C1SC(c3ccccc3)=CC(=O)N12 (stereo not given) | 44.3% (inactive) |
| Oc1ccccc1/C=N/Nc1nc(N/N=C/c2ccccc2O)nc(N2CCOCC2)n1 | -12.8% (active) |
| CC[C@]12C=CCN3CC[C@]4(C(=C(C(=O)OC)C1)Nc1cc5c(cc14)[C@@H]1[C@H](O5)[C@@H](O)[C@@]4(CC)CC(C(=O)OC)=C5Nc6cc(OC)ccc6[C@@]56CCN1[C@@H]46)[C@@H]32 | 37.1% (inactive) |
| N#Cc1c(-c2ccccc2)cc(-c2c[nH]c3ccccc23)nc1-c1c[nH]c2ccccc12 | 92.1% (inactive) |
| O=c1[nH]c(CCl)nc2c1cnn2-c1ccccc1 | 101% (inactive) |
| C=CCn1c(SCC(=O)Nc2cccc(C(=O)/C=C/c3ccccc3Cl)c2)nc2ccccc2c1=O | 70.7% (inactive) |
| C/C(=N\NC(=S)Nc1ccc(Br)cc1)c1cc2ccccc2oc1=O | 29.1% (inactive) |
| O=C(c1cccc(F)c1)n1ccc2cc(NC(=S)Nc3cccnc3)ccc21 | 123% (inactive) |
| COc1ccc(NC(=O)Cn2cc(CN3C(=O)c4ccc([N+](=O)[O-])cc4C3=O)nn2)cc1 | 85.6% (inactive) |
| C=CCn1c(SCC(=O)Nc2cccc(C(=O)/C=C/c3cccc([N+](=O)[O-])c3)c2)nc2ccccc2c1=O | 82.1% (inactive) |
| COc1ccc2c(c1)oc1c3[nH]c4ccccc4c3c3c(c21)C(=O)N(O)C3=O | 98.7% (inactive) |
| Oc1ccc(CSc2nnc(-c3cnccn3)o2)c2cccnc12 | -9.09% (active) |
| COc1ccc(/C=N/Nc2nc(Nc3ccccc3)nc(Nc3ccc(S(N)(=O)=O)cc3)n2)cc1 | 95.7% (inactive) |
| O=S(=O)(Nc1ccc(I)c(Cl)c1)c1ccc(-c2cnc(C3CC3)o2)cc1 | 49% (inactive) |
| CS(=O)(=O)c1nccc(-c2c(-c3ccc(F)c(OCc4ccc(F)cc4)c3)nc3sccn23)n1 | 23% (inactive) |
| Cn1cc(-c2nn3cc(-c4cccnc4)nc3s2)c2cc(F)ccc21 | 60.5% (inactive) |
| CCOC(=O)C1=C(C)Nc2nnc(Nc3ccccc3)n2C1c1ccccc1 (stereo not given) | 82.4% (inactive) |
| Nc1cc(F)ccc1NC(=O)c1ccc(NC(=O)C/C=C/c2cccnc2)cn1 | 5.74% (active) |

| SMILES | growth |
| --- | --- |
| CCCCCc1ccc(S(=O)(=O)N(C(C)=O)c2cccc(-c3csc(N(CCN4CCN(C)CC4)C(C)=O)n3)c2)cc1 | 34% (inactive) |
| Nc1nc(N)c2c(n1)NC(c1ccccc1)CC(c1ccc(Nc3nc(NCCO)nc(Nc4ccc(Cl)cc4)n3)cc1)=N2 (stereo not given) | -79.1% (active) |
| COc1ccc(-c2ccnc3c(C#N)c(Nc4ccccc4)nn23)cc1OC | -0.0748% (active) |
| C=C(C)[C@@H]1CC[C@]2(C(=O)NCCCN(CCC#N)CCC#N)CC[C@]3(C)[C@H](CC[C@@H]4[C@@]5(C)CCC(=O)C(C)(C)[C@@H]5CC[C@]43C)[C@@H]12 | 102% (inactive) |
| N#Cc1c(NC(=O)c2ccccc2C(F)(F)F)sc2c1CCC(=O)C2 | -36.7% (active) |
| Cc1ccc(NC(=O)c2cccc(CN3CCN(C)CC3)c2)cc1Oc1ccc(-c2[nH]nc3ncnc(N)c23)cc1 | 65.3% (inactive) |
| CS(=O)(=O)c1ccc(-c2nn(-c3ccccc3)cc2/C=N/NC(=O)c2ccncc2)cc1 | 96.3% (inactive) |
| Cc1cc(O)c2c(c1)C(=O)C(c1c(C)cc3c(c1O)C(=O)C=CC3=O)=CC2=O | 108% (inactive) |
| ClC(Cl)c1nc(-c2cccs2)n2nc(-c3ccccc3)cc2n1 | -27.7% (active) |
| Cc1cccc(NC(c2cc3cccc4ccc5cccc2c5c43)c2nnnn2C(C)(C)C)c1C (stereo not given) | 90.2% (inactive) |
| Nc1nc(-c2cccc([N+](=O)[O-])c2)c(N=Nc2ccccc2[N+](=O)[O-])s1 | -28.4% (active) |
| O=S(=O)(Nc1ccc(C2CC2)cc1)c1ccc(-c2cnc(C3CC3)o2)cc1 | 77.3% (inactive) |
| CN(C)CCn1c2ccc(N)cc2c2nc3ccccc3nc21 | 47.7% (inactive) |
| Cc1cc(NS(=O)(=O)c2ccc(-c3cnc(C4CC4)o3)cc2)ccc1I | 62.4% (inactive) |
| CCOC(=O)C1=C(C)Nc2nc3ccccc3n2C1c1cccc(Br)c1 (stereo not given) | 99.3% (inactive) |
| Cc1ccc(-c2csc(N/N=C/c3nc4ccccc4n3C3CC3)n2)cc1 | 92.8% (inactive) |
| COc1cnc2c(c1)C(=O)c1c-2n(CCCNCC2CC2)c(=O)c2cc(F)ccc12 | -5.96% (active) |
| Oc1ccc(CSc2nnc(-c3ccncc3)n2-c2ccccc2)c2cccnc12 | -7.79% (active) |
| C=C(C)[C@@H]1CC[C@]2(C)[C@H](CC=C3[C@@H]4CC(C)(C)CC[C@]4(C(=O)NCC#CCN4CCN(C)CC4)CC[C@]32C)[C@@]1(C)CCC#N | 13% (inactive) |
| Brc1cccc(/C=N/Nc2nc(N/N=C/c3cccc(Br)c3)nc(N3CCOCC3)n2)c1 | 63.8% (inactive) |
